# Bioassay records as filed in PubChem BioAssay.
# A selection: hits, their analogues and other compounds. The true share with any hit is near 1.8%.
# Fam108B inh = mouse Fam108B serine hydrolase inhibitors, primary screen, counter-screen for RBBP9 inhibitor project, biochemical, fluorescence polarization | recombinant Fam108B, FP-Rh probe fluorescence polarization | inhibition, % at 9.51 µM | 0.33% of 300,000 active | AID 1947, 2009;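 active = inhibition above the screen mean inhibition plus 3 SD, computed separately per campaign, cut at about 18% in these data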;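 also: inhibitors lower polarization as less probe binds the enzyme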
# LYPLA2 counter = LYPLA2 inhibitors, primary screen, counter-screen for PME1 inhibitor project, biochemical, fluorescence polarization, FP-Rh probe ABPP. Acyl-protein thioesterase 2 (Homo sapiens), O95372. 0.38% of 320,000 active. recombinant LYPLA2. inhibition, % at 5.9 µM. AID 2177, 2009;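 active = inhibition above the screen-wide mean plus 3 SD, limit set per campaign, cut at about 26% in these data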
# GSTO1 counter = inhibitors of recombinant GSTO1, primary screen, counter-screen for RBBP9 inhibitor project, biochemical, fluorescence polarization | activity-based probe fluorescence polarization | inhibition, % at 5.96 µM | 1.1% of 300,000 active;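 active = inhibition above the campaign mean inhibition plus 3 SD, cut at about 35% in these data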
# PAD4 inh = human PAD4 inhibitors, primary screen, biochemical, fluorescence polarization, 1536-well format. 0.41% of 330,000 active. inhibition, % at 6.36 µM. recombinant PAD4, RCA probe fluorescence polarization. AID 485272, 2010. Protein-arginine deiminase type-4 (Homo sapiens), Q9UM07;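 active = percent inhibition above a cutoff equal to the mean of all tested compounds plus 3 SD, cut at about 15% in these data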
# LYPLA1 counter = LYPLA1 inhibitors, primary screen, counter-screen for PME1 inhibitor project, biochemical, fluorescence polarization, FP-Rh probe ABPP | 0.16% of 320,000 active | Acyl-protein thioesterase 1 (Homo sapiens), O75608 | recombinant LYPLA1 | inhibition, % at 5.9 µM;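 active = inhibition above the mean of all tested compounds plus 3 SD, set per campaign, cut at about 14% in these data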;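 also: inhibitors block serine hydrolase probe labeling of LYPLA1 so polarization falls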
# PME-1 inh = PME-1 inhibitors via competitive probe labeling, primary screen, biochemical, fluorescence polarization, FP-Rh probe, HTS; inhibition, % at 5.9 µM; Protein phosphatase methylesterase 1 (Homo sapiens), Q9Y570; recombinant PME-1; 0.53% of 320,000 active; AID 2130, 2009;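 active = inhibition above the campaign mean of all compounds plus 3 SD, cut at about 26% in these data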;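 also: competitive labeling of PME-1 active site by serine hydrolase directed probe; inhibitors block probe labeling so polarization falls and inhibition rises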
# Target sequence (Q9Y570 whole entry, looked up): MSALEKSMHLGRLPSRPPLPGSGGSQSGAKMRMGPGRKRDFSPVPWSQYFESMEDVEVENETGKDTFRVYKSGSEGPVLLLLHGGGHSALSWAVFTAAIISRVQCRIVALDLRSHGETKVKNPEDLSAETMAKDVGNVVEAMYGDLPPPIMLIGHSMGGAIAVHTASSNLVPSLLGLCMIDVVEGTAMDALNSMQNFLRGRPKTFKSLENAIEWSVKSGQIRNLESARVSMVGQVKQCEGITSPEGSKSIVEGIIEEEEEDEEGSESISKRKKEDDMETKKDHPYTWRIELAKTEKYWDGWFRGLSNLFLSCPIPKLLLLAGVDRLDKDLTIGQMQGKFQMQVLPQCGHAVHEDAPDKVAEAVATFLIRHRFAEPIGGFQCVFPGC
# GSTO1 confirm = GSTO1 inhibitor hit confirmation, counter-screen for RBBP9 inhibitor project, biochemical, fluorescence polarization, triplicate; shares compounds with GSTO1 counter; recombinant GSTO1, probe fluorescence polarization; inhibition, % at 5.96 µM; 54% of 2,400 active; AID 2176, 2009;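 active = inhibition above the primary screen's cutoff, its mean inhibition plus 3 SD, cut at about 35% in these data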;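 also: loss of polarization as inhibitors block binding of rhodamine sulfonate ester activity probe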
# GSTO1 ABPP inh = inhibitors of purified human GSTO1, late-stage follow-up, biochemical, gel ABPP, SE-Rh probe, percent inhibition; shares compounds with GSTO1 counter; recombinant GSTO1, gel ABPP SE-Rh probe fluorescence; inhibition, % at 1 µM; 30% of 130 active; AID 463110, 2010;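 active = inhibition of the enzyme GSTO1 above about 75%, limit read from the data; inactive = inhibition below that limit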
# A number is an active result; – = inactive; · = no result shown.
SMILES,Fam108B inh,LYPLA2 counter,GSTO1 counter,PAD4 inh,LYPLA1 counter,PME-1 inh,GSTO1 confirm,others
O=C(O)C1(O)C[C@H](O)C(O)[C@@H](O)C1 (some centres undefined),–,–,–,–,–,–,·,
CCOc1ccccc1C(=O)Nc1ccc2nc(N3CCN(c4ncccn4)CC3)cc(C)c2c1,–,–,–,–,–,–,·,
Cc1ccc(-c2nn(-c3ccc(F)cc3)cc2C(=O)N2CCN(C3CCS(=O)(=O)C3)CC2)cc1 (centres undefined),·,–,·,–,–,–,·,
O=S(=O)(c1c(F)cccc1F)C1CCN(S(=O)(=O)c2ccc3c(c2)OCCO3)CC1,·,·,·,–,·,·,·,
COc1ccccc1-n1c(SCC(=O)Nc2ccc(NC(C)=O)cc2)nc2c([nH]c3ccccc32)c1=O,–,–,–,–,–,–,·,
CCOC(=O)c1c(S(=O)(=O)N2CCN(c3ccc(F)cc3)CC2)c(C)n(C)c1C,–,–,–,–,–,–,·,
c1csc(C2Nc3cccc4cccc(c34)N2)c1,–,–,44,–,–,–,–,
ClC(Cl)(Cl)c1nc2ccccc2n2nncc12,–,–,64,–,–,–,52,
O=C(CN1CCOCC1)N/N=C/c1c(O)ccc2ccccc12,–,–,38,–,–,–,–,
Cc1cccc([C@@H]2[C@@H]3C(=O)N(Cc4ccccc4)C(=O)[C@@H]3[C@]3(Cc4ccc(Cl)cc4)C(=O)N(c4cccc(Br)c4)C(=O)N23)c1,–,–,70,–,–,–,–,
O=P(O)(Cc1ccccc1)Cc1ccccc1,–,–,47,–,–,–,–,
CCCCCCCCC[n+]1cccc2c3ccccc3ccc21,–,–,–,–,–,–,·,
CSc1ccc(C=NNc2ccc(S(=O)(=O)Nc3ccccc3C(=O)O)cc2[N+](=O)[O-])cc1,·,·,·,–,·,·,·,
COc1ccc(N2CCN(CCCNC(=O)CCCn3c(=O)[nH]c4ccsc4c3=O)CC2)cc1,–,–,–,–,–,–,·,
COc1ccccc1NS(=O)(=O)c1ccc2nc(CCl)[nH]c2c1,–,–,85,–,–,–,91,GSTO1 ABPP inh=–
CCOC(=O)c1cc(-c2ccc(OC)cc2)nc2c1c(C)nn2CCC(N)=S,–,–,–,–,–,–,·,
Fc1cccc(Cl)c1C1Nc2cccc3cccc(c23)N1,–,–,–,–,–,–,·,
Cc1ccc(C2=NN(C(=O)CCl)C(c3cccs3)C2)o1 (centres undefined),–,–,99,–,–,–,96,
c1ccc2c(c1)nnn1c3ccccc3nc21,–,–,–,–,–,–,·,
Clc1cccc(Cl)c1C1Nc2cccc3cccc(c23)N1,–,–,47,–,–,–,–,
Cc1ccc(S(=O)(=O)N(C(=O)c2ccncc2)c2ccc(OC(=O)c3ccncc3)c3ccccc23)c(C)c1,–,–,55,–,–,–,–,
CC(C)c1onc(C(=O)N2CCOCC2)c1[N+](=O)[O-],–,–,–,–,–,–,·,
CCOC(=O)CN(C(=O)CSc1nnnn1C)c1ccccc1,·,·,·,–,·,·,·,
Cc1ccccc1NC(=O)C(Cl)=C(Cl)Cl,–,–,44,–,–,–,–,
CCC(NC(C)C)C(O)c1ccc(O)c(O)c1 (centres undefined),–,–,50,–,–,–,–,
SMILES,Fam108B inh,LYPLA2 counter,GSTO1 counter,PAD4 inh,LYPLA1 counter,PME-1 inh,GSTO1 confirm,others
CC(C)(C)OC(=O)C[C@@H]1C/C=C\C[C@@H](CC(=O)N(CCO)Cc2ccccc2)C(=O)N[C@H](C(C)(C)C)COC1=O,·,·,·,–,·,·,·,
COc1cc(C(=O)Nc2ccn(C)n2)ccc1OC(F)F,·,–,·,–,–,–,·,
COc1cc(/C=C2\C(=O)N(c3ccc(S(N)(=O)=O)cc3)N=C2C)ccc1OC(=O)c1ccco1,–,–,53,–,–,–,–,
CCCOc1cccc(C(=O)Nc2ccc3c(c2)OCCO3)c1,–,–,–,–,–,–,·,
CCOP(=O)(OCC)c1ccc2ccc3ccccc3c(=O)c2c1,·,·,·,–,·,·,·,
NC1=NC(=Nc2cccc(S(N)(=O)=O)c2)c2ccccc21,–,–,–,–,–,–,·,
